The whole screen tested about 5,500 compounds, of which about 2,000 (36%) were called active. About 18% were inconclusive and are not listed. No stated cut-off is given here; in the data, active means normalized growth mostly below about 0.91 (no sharp cut-off); inconclusive means no clear call, values can overlap the other calls; inactive means mostly above about 0.92. The list shows a part of the results.
Assay: chemical genetic growth profiling, strain panel (AID 1159580);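 further: tested at 20 µM; growth read once vehicle control cultures reached saturation at 30 °C; 1 = growth at the plate median or of vehicle wells; lower values mean less growth of the strain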
Settings: S. cerevisiae deletion strains, growth OD

Measured: normalized growth

NNCc1ccccc1
inactive: locus YAL021C, strain ccr4, hits give low values 0.993 | locus YAL026C, strain drs2, hits give low values 0.986 | locus YAL030W, strain snc1, hits give low values 0.979 | locus YBL061C, strain skt5, hits give low values 0.983 | locus YBR009C, strain hhf1, hits give low values 1 | locus YBR023C, strain chs3, hits give low values 0.982 | locus YBR171W, strain sec66, hits give low values 0.97 | locus YBR231C, strain swc5, hits give low values 1.01 | locus YBR279W, strain paf1, hits give low values 0.982 | locus YCL011C, strain gbp2, hits give low values 0.99 | locus YCL016C, strain dcc1, hits give low values 0.982 | locus YCL069W, strain vba3, hits give low values 0.993 | locus YCR088W, strain abp1, hits give low values 0.974 | locus YDL005C, strain med2, hits give low values 0.992 | locus YDL040C, strain nat1, hits give low values 0.971 | locus YDR001C, strain nth1, hits give low values 0.989 | locus YDR069C, strain doa4, hits give low values 0.976 | locus YDR137W, strain rgp1, hits give low values 0.96 | locus YDR159W, strain sac3, hits give low values 0.983 | locus YDR195W, strain ref2 1.02 | locus YDR297W, strain sur2, hits give low values 0.989 | locus YDR334W, strain swr1, hits give low values 0.99 | locus YDR335W, strain msn5, hits give low values 1 | locus YDR392W, strain spt3, hits give low values 1 | locus YEL003W, strain gim4, hits give low values 0.996 | locus YEL037C, strain rad23, hits give low values 0.991 | locus YEL061C, strain CIN8 (second series), hits give low values 0.978 | locus YER015W, strain faa2, hits give low values 0.999 | locus YER016W, strain bim1, hits give low values 0.998 | locus YER111C, strain swi4, hits give low values 0.988 | locus YER155C, strain BEM2 (second series), hits give low values 0.989 | locus YFR010W, strain ubp6, hits give low values 0.989 | locus YGL167C, strain pmr1, hits give low values 0.989 | locus YGL173C, strain kem1, hits give low values 0.961 | locus YGL227W, strain vid30, hits give low values 0.994 | locus YGL240W, strain doc1, hits give low values 0.98 | locus YGL253W, strain hxk2, hits give low values 0.993 | locus YHR013C, strain ard1, hits give low values 1.03 | locus YHR027C, strain rpn1, hits give low values 0.997 | locus YHR142W, strain chs7, hits give low values 0.985 | locus YJL092W, strain hpr5, hits give low values 0.993 | locus YJL095W, strain BCK1 (second series), hits give low values 0.986 | locus YJL115W, strain asf1, hits give low values 0.987 | locus YJL129C, strain trk1, hits give low values 0.978 | locus YJL154C, strain vps35, hits give low values 0.986 | locus YJL164C, strain tpk1, hits give low values 0.98 | locus YJL166W, strain qcr8, hits give low values 0.997 | locus YJL187C, strain SWE1, hits give low values 0.987 | locus YKL160W, strain elf1, hits give low values 0.988 | locus YKR026C, strain gcn3, hits give low values 0.974 | locus YKR091W, strain srl3, hits give low values 0.985 | locus YLL001W, strain dnm1, hits give low values 0.983 | locus YLL026W, hits give low values 1 | locus YLL041C, strain sdh2, hits give low values 0.992 | locus YLR027C, strain aat2, hits give low values 0.991 | locus YLR221C, strain rsa3, hits give low values 0.978 | locus YLR258W, strain gsy2, hits give low values 0.987 | locus YLR262C, strain YPT6 (second series), hits give low values 0.906 | locus YLR320W, strain mms22, hits give low values 0.993 | locus YLR342W, strain FKS1, hits give low values 0.981 | locus YLR357W, strain rsc2, hits give low values 0.967 | locus YLR370C, strain arc18, hits give low values 0.983 | locus YLR384C, strain iki3, hits give low values 0.992 | locus YML120C, strain ndi1, hits give low values 0.979 | locus YMR058W, strain fet3, hits give low values 0.996 | locus YMR125W, strain sto1, hits give low values 0.986 | locus YMR129W, hits give low values 0.99 | locus YMR205C, strain PFK2, hits give low values 0.976 | locus YMR231W, strain pep5, hits give low values 0.994 | locus YNL071W, strain lat1, hits give low values 1.01 | locus YNL209W, strain ssb2, hits give low values 0.989 | locus YNL248C, strain rpa49, hits give low values 0.993 | locus YNL322C, strain KRE1 (second series), hits give low values 0.992 | locus YNR049C, strain mso1, hits give low values 0.99 | locus YOR001W, strain rrp6, hits give low values 0.994 | locus YOR070C, strain gyp1, hits give low values 0.989 | locus YOR080W, strain dia2, hits give low values 0.983 | locus YOR083W, strain WHI5, hits give low values 0.987 | locus YOR106W, strain vam3, hits give low values 0.963 | locus YOR265W, strain rbl2, hits give low values 1 | locus YOR270C, strain vph1, hits give low values 0.979 | locus YOR290C, strain snf2, hits give low values 0.987 | locus YPL051W, strain arl3, hits give low values 0.969 | locus YPL078C, strain atp4, hits give low values 0.997 | locus YPL106C, strain sse1, hits give low values 0.963 | locus YPL240C, strain hsp82, hits give low values 1

— PubChem BioAssay AID1159580 (chemical genetic matrix, 2015)
